This passage reports inhibition of aptamer binding results from PubChem BioAssay AID488847 (NMMLSC, 2010).

In all, about 330,000 compounds went through this assay and about 1,900 (0.58%) were called active. Only a selection was taken, and actives are over-represented in it overall. A number with no mark means an inactive call.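 Rule for the calls: active = inhibition of aptamer binding above 40%, roughly 3 SD of noise, on plates passing a quality check; inactive = the rest.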

Sequence of Beta-adrenergic receptor kinase 1 (Homo sapiens) (P25098 whole entry, looked up): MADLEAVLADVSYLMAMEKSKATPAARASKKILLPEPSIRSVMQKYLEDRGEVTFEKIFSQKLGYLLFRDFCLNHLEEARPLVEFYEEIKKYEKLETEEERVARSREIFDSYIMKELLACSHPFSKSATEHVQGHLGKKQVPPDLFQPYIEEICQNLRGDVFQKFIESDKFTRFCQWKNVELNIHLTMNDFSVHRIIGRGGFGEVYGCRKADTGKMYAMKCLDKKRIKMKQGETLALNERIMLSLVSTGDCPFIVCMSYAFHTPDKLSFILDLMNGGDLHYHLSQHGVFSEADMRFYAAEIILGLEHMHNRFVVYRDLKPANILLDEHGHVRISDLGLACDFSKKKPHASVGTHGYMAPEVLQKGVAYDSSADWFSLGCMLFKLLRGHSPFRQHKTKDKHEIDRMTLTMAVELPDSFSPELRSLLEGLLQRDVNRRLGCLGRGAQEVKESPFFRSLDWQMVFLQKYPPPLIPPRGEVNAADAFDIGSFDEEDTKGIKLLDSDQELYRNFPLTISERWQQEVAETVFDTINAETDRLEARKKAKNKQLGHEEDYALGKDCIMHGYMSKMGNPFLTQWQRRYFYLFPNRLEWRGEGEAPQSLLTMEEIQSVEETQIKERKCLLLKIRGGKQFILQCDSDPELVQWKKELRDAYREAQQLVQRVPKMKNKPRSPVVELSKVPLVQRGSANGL

The experiment addresses Beta-adrenergic receptor kinase 1 (Homo sapiens) (UniProt P25098). Briefly: compounds blocking aptamer binding on GRK2 – biochemical, human GRK2, bead flow cytometry, HTS, primary screen (AID 488847).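 Note: median bead fluorescence of bound FAM aptamer so fluorescent compounds give negative values.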 To be noted: FAM-aptamer displacement from GRK2, at 10 µM, stronger effect = higher value.
For the compound `CN(CCC#N)c1ncnc2scc(-c3ccccc3)c12`, the inhibition of aptamer binding is 3%. To `NC(=O)CC(NC(=O)Cc1cccc2ccccc12)c1ccc(NCc2cc(F)ccc2F)c([N+](=O)[O-])c1` (centres undefined) belongs 1%; to `C=CC1=C(C(=O)O)N2C(=O)[C@@H](NC(=O)/C(=N\OCC(=O)O)c3csc(N)n3)[C@H]2SC1`, 66% (active). On to `COc1ccc(NC(=O)COc2ccc(C(=O)OCC(=O)N(C)C3CCS(=O)(=O)C3)cc2OC)cc1` (centres undefined), for which the inhibition of aptamer binding was 3%. To `COc1ccc(C(=O)NCCSc2ccccc2C)cc1` belongs 0%. Next, `S=C(NNC(=S)NC1CC2CCC1C2)NC1CC2C=CC1C2` (centres undefined): 0%; `COc1ccccc1C(=O)N(Cc1ccc(C)o1)C1CCS(=O)(=O)C1` (centres undefined): 43% (active).

For `O=C(COc1ccccc1)NCCc1nc2ccccc2[nH]1`, the inhibition of aptamer binding was 59% (active). Regarding `COc1ccc(Nc2nc(=O)[nH]nc2C)cc1`, the inhibition of aptamer binding was 4%. To `COc1ccc(Cl)cc1NC(=O)CCS(=O)(=O)c1ccc(Br)cc1` belongs 89% (active); to `Cc1ccc(-n2ncc3c2CC(C)(C)CC3NC(=O)Cc2c(C)noc2C)cc1` (centres undefined), 3%.

For the compound `COCCN(C(=O)c1ccccc1F)c1c(N)n(Cc2ccccc2)c(=O)[nH]c1=O`, the inhibition of aptamer binding is 2%. To `C=CCOc1ccc(/C=C/C(=O)OC(C)C(=O)Nc2ccc(NC(C)=O)cc2)cc1` (centres undefined) belongs 1%; to `C/C(=N\OCC(=O)O)c1ccc(Cl)cc1`, 58% (active); to `COc1cc(/C=N/NC(=O)c2cc(C)n(-c3ccc(F)cc3)c2C)cc(OC)c1O`, 0%. Consider `CCOc1cccc(OCCCOc2cccc3cccnc23)c1`, for which the inhibition of aptamer binding is 1%. Next, `CC(=O)N1CCC(C(=O)Nc2nc(-c3ccccc3)ns2)CC1`: 0%; `Cc1nn(CC(=O)NCc2ccccn2)c(C)c1[N+](=O)[O-]`: 1%; `CCOC(=O)c1c(C)[nH]c(C)c1S(=O)(=O)NCCCc1ccco1`: 0%. `C/C=C(/C)C(=O)Nc1cccc(C2=NOC3(C2)C[C@@H](C(N)=O)N(C(=O)C2(C)CC2)C3)c1` (some centres undefined): the inhibition of aptamer binding was 1%. With `Cc1cc(C)cc(N(CC(=O)N2CC=C(c3ccccc3)CC2)S(=O)(=O)c2c(C)noc2C)c1`, the inhibition of aptamer binding was 0%. Turning to `O=C(CCS(=O)(=O)c1ccc(Br)cc1)NCCc1ccc(Cl)cc1`, the inhibition of aptamer binding is 49% (active). In the case of `CC(=O)c1c(C)[nH]c(C(=O)N2CCN(S(=O)(=O)c3ccc(F)c(F)c3)CC2)c1C`, the inhibition of aptamer binding was 1%. In the case of `CN(CC(=O)O)C(=O)c1ccccc1`, the inhibition of aptamer binding was 1%. To `OC(COc1ccc2c(c1)CCC2)CN1CCN(c2cccc(Cl)c2)CC1` (centres undefined) belongs 0%; to `C=CC[C@@H](CC(=O)N[C@@H](CO)Cc1ccccc1)C(=O)NCCOC(=O)[C@@H](CC=C)CC(=O)OC(C)(C)C`, 94% (active). For `Cc1nn(C)c(Cl)c1CN1CCC(n2nccc2NC(=O)C2CCCC2)CC1`, the inhibition of aptamer binding is 4%.

Regarding `CCCCc1nc2ccccc2c(=O)n1NC(=O)c1c(O)c2cccc3c2n(c1=O)CC3`, the inhibition of aptamer binding was 0%. To `CONC(=O)c1cc(OCC(F)(F)F)ccc1OCC(F)(F)F` belongs 0%. To `Cc1ccc(C(CNC(=O)Nc2ccccc2)N2CCN(C)CC2)cc1` (centres undefined) belongs 0%; to `COc1ccc(Nc2nc(-c3cccnc3)nc3ccccc23)cn1`, 60% (active).

As for `O=C1CCCCC1Sc1ccc(Cl)cc1[N+](=O)[O-]` (centres undefined), the inhibition of aptamer binding is 1%.

On to `Cc1ccc(CNC(=O)c2cc(-c3ccccc3C)n(CC3CC(c4cccc([N+](=O)[O-])c4)=NO3)n2)cc1` (centres undefined), for which the inhibition of aptamer binding was 0%. To `C=CC[C@@H](CC(=O)N[C@@H](CO)Cc1ccccc1)C(=O)N[C@H](COC(=O)[C@H](CC=C)CC(=O)OC(C)(C)C)Cc1ccccc1` belongs 3%; to `COc1ccccc1NC(=O)CSc1nc2sc3c(c2c(=O)n1-c1ccccc1)CCN(C)C3`, 56% (active); to `CCOC(=O)C1CCCN(CCSc2ccc(C)cc2)C1` (centres undefined), 0%. To `Cc1cc(/C=C2/SC(=O)N(CC(=O)OC(C)C)C2=O)c(C)n1C` belongs 2%. To `O=C(Cc1ccc(Br)cc1)NCCc1ccccc1` belongs 1%. For `Cc1ccccc1C(=O)N1CCC(C(=O)Nc2ccc(S(=O)(=O)N(C)C(C)C)cc2)CC1`, the inhibition of aptamer binding was 0%.

On to `CCC(=O)c1ccc(OCC(=O)OCC(=O)N2CCc3ccccc3C2)cc1`, for which the inhibition of aptamer binding was 3%. To `CC1CCN(CC(=O)Nc2nccs2)CC1` belongs 1%; to `CCOc1ccc(C(=O)NCCCN2CCCC2=O)cc1`, 2%; to `O=C(CNC(c1ccccc1)c1ccccc1)Nc1ccc(F)cc1`, 1%. With `O=C(OCC1O[C@@H](OC(=O)c2cc(O)c(O)c(O)c2)[C@@H](OC(=O)c2cc(O)c(O)c(O)c2)[C@@H](OC(=O)c2cc(O)c(O)c(O)c2)[C@@H]1OC(=O)c1cc(O)c(O)c(O)c1)c1cc(O)c(O)c(O)c1` (some centres undefined), the inhibition of aptamer binding is 1%. Next, `COc1ccc(-c2ocnc2C(=O)Nc2ccc3c(c2)CCC3)cc1`: 8%. Next, `O=C(NCc1cccc(Cl)c1)C1CCN(c2nnc(N3CCCC3=O)s2)CC1`: 0%. Next, `O=C(NCCCN1CCCCCC1)c1ccc(N2CCCC2=O)cc1`: 43% (active); `C[C@@H](O)c1nc2ccccc2n1N`: 0%. On to `O=C1CCCC2=C1C(c1cccs1)CC(=O)N2c1ccc(F)cc1` (centres undefined), for which the inhibition of aptamer binding was 0%.

Take `COc1cccc(CN(C)CC(=O)Nc2sc3c(c2C#N)CCC3)c1`: the inhibition of aptamer binding was 94% (active). In the case of `CCn1nc(C)c(NC(=O)/C=C/c2ccc(OC)c(COc3ccc(Br)cc3)c2)c1C`, the inhibition of aptamer binding was 1%. To `Cc1cc(C(=O)NC2CCN(Cc3ccccc3)CC2)n[nH]1` belongs 50% (active); to `Brc1ccc(-c2nnc(-c3ccccc3)o2)o1`, 5%. Next, `CCOCCCNC(=O)c1ccc(CS(=O)(=O)c2cccc(C(F)(F)F)c2)o1`: 48% (active). In the case of `CC[N+](C)(CC)CCC[n+]1c(-c2ccccc2)c2cc(N)ccc2c2ccc(N)cc21`, the inhibition of aptamer binding is 62% (active). Turning to `COCCn1c(N)c(N(Cc2ccccc2)C(=O)C2CCCCC2)c(=O)[nH]c1=O`, the inhibition of aptamer binding is 0%. Next, `O=C(CCc1n[nH]c(=O)[nH]c1=O)N/N=C/c1ccc(Br)o1`: 0%; `CCOC(=O)c1cc2c(n(-c3ccc(C)cc3)c1=O)CCCC2=O`: 0%; `COc1cccc(OC)c1C(=O)Nc1ccc2c(c1)n(C)c(=O)n2C`: 1%.

Take `C/C(=N\Nc1nc(Nc2ccccc2)nc(N2CCOCC2)n1)c1cccs1`: the inhibition of aptamer binding was 0%. To `CN(C(=O)c1cccc([N+](=O)[O-])c1)c1ccccc1C(=O)NCc1ccccc1` belongs 1%. To `O=C(ON=C1CCN(S(=O)(=O)c2ccccc2)CC1)c1ccc(Cl)cc1` belongs 1%; to `O=C(c1cnn(-c2ccc(Cl)cc2)c1)c1ccccc1O`, 47% (active).

`O=C(CNC(=O)c1ccc(Br)o1)Nc1ccccc1`: the inhibition of aptamer binding is 1%. To `CCOC(=O)c1ccc(N/C(=N/S(=O)(=O)c2ccccc2)c2ccccc2)cc1` belongs 0%; to `CC(=O)N1CCc2cc(Br)cc(S(=O)(=O)CCC(=O)Nc3c(C)n(C)n(-c4ccccc4)c3=O)c21`, 0%. To `CC(C)CN(C(=O)c1ccc2c(c1)OCO2)C1CCS(=O)(=O)C1` (centres undefined) belongs 2%. On to `CC(C)CN(C(=O)COC(=O)c1ccc2ccccc2c1)c1c(N)n(Cc2ccccc2)c(=O)[nH]c1=O`, for which the inhibition of aptamer binding was 0%.

With `O=C(/C=C/c1ccc(N2CCOCC2)cc1)c1ccccc1`, the inhibition of aptamer binding was 0%. To `O=C(c1ccc(F)cc1)N1CCCC(C(=O)N2CCCCC2)C1` (centres undefined) belongs 1%. For the compound `CC(C)=C(NC(=O)c1ccco1)C(=O)NCCc1nc2ccccc2[nH]1`, the inhibition of aptamer binding was 0%. Turning to `COC(=O)c1ccc(C)c(NC(=O)C2CC(=O)N(C3CCCC(C)C3C)C2)c1` (centres undefined), the inhibition of aptamer binding was 63% (active). Next, `O=c1c([N+](=O)[O-])cccn1Cc1ccc(F)cc1Cl`: 0%. Take `C=CC[C@@H](CC(=O)N[C@H](CO)Cc1ccccc1)C(=O)N[C@H](C)COC(=O)[C@@H](CC=C)Cc1ccc(F)cc1`: the inhibition of aptamer binding is 26%. To `N#Cc1c(-c2ccccc2)nc(SCc2ccc([N+](=O)[O-])cc2)[nH]c1=O` belongs 5%; to `O=C(NC1CCCC1)C(c1ccc(N2CCOCC2)cc1)N(C(=O)c1ccco1)c1ccccc1F` (centres undefined), 1%.

In the case of `Fc1ccccc1Cc1ccc(Cl)nn1`, the inhibition of aptamer binding was 0%. To `O=C1c2ccccc2C2=Nc3ccccc3SC(c3ccccc3F)C12` (centres undefined) belongs 0%; to `Cc1cccc2nc(CNc3ccc(F)cc3)cn12`, 2%; to `COc1cc(OC)cc(C(=O)OCC(=O)Nc2sccc2C(N)=O)c1`, 0%.

Turning to `CCOc1ccc(-n2c(SCC(=O)Nc3ccc(OC)cc3)nc3sc4c(c3c2=O)CCN(C)C4)cc1`, the inhibition of aptamer binding is 0%. With `CCC(C)(C(=O)NC1CCCCC1)N(C)C(=O)c1ccc2c(c1)OCO2` (centres undefined), the inhibition of aptamer binding was 47% (active). For the compound `CN(CCc1ccccn1)S(=O)(=O)c1ccc2c3c(cccc13)C(=O)N2`, the inhibition of aptamer binding was 0%. Turning to `Cc1ccc(S(=O)(=O)N2CCCC(C(=O)N3CCN(C)CC3)C2)cc1` (centres undefined), the inhibition of aptamer binding is 4%. To `O=C(Nc1nnc(-c2ccccc2)o1)c1cccc(S(=O)(=O)N2CCOCC2)c1` belongs 49% (active). To `CCOC(=O)c1sc2nc(CSCC(=O)OCc3ccc(C(=O)OC)o3)[nH]c(=O)c2c1C` belongs 2%; to `Cc1ccc(C(=O)COC(=O)CCCC(=O)NC2CCCCC2)cc1[N+](=O)[O-]`, 0%; to `CC(=O)C(C)n1cnc2scc(-c3ccc(C)cc3)c2c1=O` (centres undefined), 1%.

On to `CN(CC(=O)Nc1ccc(C(N)=O)cc1)S(=O)(=O)c1ccc2c(c1)OCCO2`, for which the inhibition of aptamer binding was 0%. Next, `c1ccc(CC2CCN(c3nc4ccccc4n4cnnc34)CC2)cc1`: 0%.

In the case of `CN(CC(=O)Nc1ccc(Cl)c(C(F)(F)F)c1)C(=O)CCC(=O)c1ccccc1`, the inhibition of aptamer binding was 1%. To `CN(C)S(=O)(=O)c1cccc(C(=O)OCC(=O)N2CCCC2=O)c1` belongs 0%; to `Cc1ccc2[nH]c(=O)c(-c3nc4c(C)cccn4c3NCc3ccco3)cc2c1`, 0%. Next, `C1=C(CCNc2ncnc3c2cnn3-c2ccccc2)CCCC1`: 0%.
